A number with no mark means an inactive call. Inconclusive results are not listed. Where a call stands in place of a potency, no number is given. Calls of active or inactive are those of the source. Unless noted, calls come from the whole dose curve; as a rule, active = well fitted curve in the direction sought with a large enough effect; inconclusive = small, poorly fitted or top-dose-only effect, or another doubt; inactive = no such curve, though single readings can be large; an effect the other way counts as inactive or inconclusive.
Tests used:
[1] = Stat Signaling Pathway (AID 446; active = well fitted curve in either direction with a large enough effect, not every such curve was filed as active;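 note: ME-180 cervical cancer cells given 40 pM IL-6 alongside compound; SIE-controlled beta-lactamase reporter measured as 460/530 nm FRET emission ratio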)
Outline: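 Compound effects on IL-6-induced STAT reporter activity were measured in ME-180 cells. After overnight culture, cells were co-treated with 40 pM IL-6 for 5 hrs before beta-lactamase substrate loading at room temperature.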

[2] = molecular target: Glucocorticoid receptor (Homo sapiens) (UniProt P04150); assay: GR-GFP Redistribution (AID 450;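 active = compounds whose dose series gives a full or clear partial fitted curve of increased nuclear translocation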; note: potency is the fitted concentration of half-maximal effect); details: U2OS GR-GFP nuclear translocation, laser cytometry, 2 h
[3] = molecular target: Glucocorticoid receptor (Homo sapiens) (UniProt P04150); assay: GR-EFC Redistribution (AID 451; calls by dose curve; note: potency is the fitted concentration of half-maximal effect); details: CHO-K1 GR-EFC translocation, beta-gal luminescence, 2 h
Outline: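 CHO-K1 cells stably expressing nuclear-localized β-gal enzyme acceptor and GR fused C-terminally to the enzyme donor fragment; ligand-driven nuclear translocation restores β-gal by complementation. Compounds titrated up to 46 uM final, 2 h at 37 °C; luminescence read.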

[4] = molecular target: Dual specificity protein kinase CLK4 (Homo sapiens) (UniProt Q9HAZ1); assay: qHTS Assay for Inhibitors of CDC-like Kinase 4 (ADP-Glo Assay) (AID 1771); note: nearly all actives have a fitted effect of over 70% in size; note: potency is the fitted concentration of half-maximal effect
Outline: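 ADP production was read by ADP-Glo luminescence after residual ATP depletion, following 1 h room-temperature reaction of 25 nM Clk4, 1 uM ATP and 100 uM RS peptide with MgCl2, EGTA, DTT and Triton X-100.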

[5] = molecular target: Ubiquitin carboxyl-terminal hydrolase 1 (Homo sapiens) (UniProt O94782); assay: Inhibitors of USP1/UAF1: Pilot qHTS (AID 504865); note: nearly all actives have a fitted effect of over 35% in size; note: potency is the fitted concentration of half-maximal effect
Outline: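 1nM USP1/UAF1 + cpd, 15 min RT; start w/ Ub-Rho 150nM final; kinetic FL 480/540 nm, 6 reads q60 s. Buffer 50mM HEPES pH 7.8, 0.5mM EDTA, 1mM TCEP, 0.01% Tween-20, 0.1 mg/ml BSA.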

[6] = molecular target: Mitogen-activated protein kinase 10 (Mus musculus) (UniProt Q61831); assay: JNK3 AlphaScreen Assay (AID 530; active = well fitted curve in either direction with a large enough effect, not every such curve was filed as active;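 note: kinase came from lysate of stimulated human HepG2 cells; signal reports phosphorylation of biotinylated GST-cJun 1-79 at Ser73 with 10 µM ATP; series mostly up to about 57 µM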)
Outline: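 Phosphorylation of biotinylated GST-cJun(1-79) at Ser73 is measured by AlphaScreen proximity luminescence. Enzyme is JNK3 in HepG2 lysates activated with interleukin-1beta and tumor necrosis factor alpha; ATP is 10 uM final.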

[7] = Viability counterscreen for antagonist of constitutive androstane receptor (CAR) against the NCATS DSHEA and TCM libraries (AID 1794837);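 note: compound exposure lasted 24 h before viability reading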
Outline: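 Cell viability, CellTiter-Fluor, Ex/Em 405/540 nm, 1 h at 37C. HepG2-CYP2B6-hCAR, 2,500 cells/well; cpds + CITCO 48 uM final (antagonist mode), 24 h, 37C/5% CO2.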

[8] = Viability counterscreen for agonist of constitutive androstane receptor (CAR) against the NCATS DSHEA and TCM libraries (AID 1794838)
Outline: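 Viability by CellTiter-Fluor fluorescence, 405/540 nm, after 1 h at 37C. HepG2-CYP2B6-hCAR cells were exposed 24 h to test substances in presence of 0.75 uM PK11195 (final).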

[9] = molecular target: Nuclear receptor subfamily 1 group I member 3 (Homo sapiens) (UniProt Q14994); assay: Primary qHTS for agonist of constitutive androstane receptor (CAR) against the NCATS DSHEA and TCM libraries (AID 1794839);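 note: HepG2 cells expressing human CAR with a CYP2B6 reporter plus PK11195 antagonist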
Outline: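 Luminescence from ONE-Glo luciferase was the agonist read-out in HepG2-CYP2B6-hCAR cells exposed 24 h to test substances. Wells also held the CAR antagonist PK11195 at 0.75 µM final. Viability was by CellTiter-Fluor fluorescence.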

[10] = HepG2 viability counterscreen (readout 2: ATP content) against the NCATS DSHEA and TCM libraries (AID 1794840)
Outline: (§1)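 1,000 HepG2 cells/well, 4 h attach; compounds ~24 h, 37C/5% CO2. Readout 1: GF-AFC 25 uM final, 30 min, fluorescence 380/510 nm. Readout 2: CellTiter-Glo, 30 min RT, luminescence.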

[11] = HepG2 viability counterscreen (readout 1: protease activity) against the NCATS DSHEA and TCM libraries (AID 1794841);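 note: cells exposed to compounds for about 24 h before the protease read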
Outline: as §1

[12] = molecular target: Cytochrome P450 3A4 (Homo sapiens) (UniProt P08684); assay: qHTS for inhibitors of CYP3A4 against the NCATS DSHEA and TCM libraries (AID 1919971);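 note: inhibition lowers luminescence from luciferin made by CYP3A4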
Outline: (§2)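 Each CYP isoform and its pro-luciferin substrate, at isoform-specific final concentrations, were preincubated 15 min at RT with substances. NADPH regeneration solution (1x) started a 30-45 min reaction, and P450-Glo luminescence was read.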

[13] = molecular target: Cytochrome P450 2D6 (Homo sapiens) (UniProt P10635); assay: qHTS for inhibitors of CYP2D6 against the NCATS DSHEA and TCM libraries (AID 1919972)
Outline: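 CYP2D6 enzyme with pro-luciferin substrate in manufacturer buffer (typically 100 mM KPO4), preincubated 15 min RT with substances (most at 19.5 nM upward); NADPH regeneration system (1x) started 30–45 min RT reaction; P450-Glo luminescence read after 30 min; quinidine as intraplate control.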

[14] = molecular target: Cytochrome P450 2C19 (Homo sapiens) (UniProt P33261); assay: qHTS for inhibitors of CYP2C19 against the NCATS DSHEA and TCM libraries (AID 1919974);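 note: luminescence from luciferin released by CYP2C19 oxidation of a pro-luciferin substrate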
Outline: as §2

[15] = KB-3-1 P-gp reporter qHTS against the NCATS DSHEA and TCM libraries (AID 1919975)
Outline: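 CellTiter-Glo luminescence viability readout; KB-3-1 parental cells, 500/well, attached ~4 h, then compound for ~72 h, 37C, 5% CO2. Bortezomib intraplate control.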

[16] = Dual reporter qHTS for agonist of Pregnane X Receptor (hPXR) against the NCATS DSHEA and TCM libraries: Fluorescence readout (AID 1920058)
Outline: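 Viability readout (CellTiter-Fluor, 405/540 nm, 1 h) from agonist-mode PXR dual reporter in hPXR-Luc HepG2 cells. Substances ~24 h, 37 °C, 5% CO2; rifampicin reference, tetraoctyl ammonium bromide cytotoxic control.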

[17] = molecular target: Nuclear receptor subfamily 1 group I member 2 (Homo sapiens) (UniProt O75469); assay: Dual reporter qHTS for agonist of Pregnane X Receptor (hPXR) against the NCATS DSHEA and TCM libraries: Luminescence readout (AID 1920059)
Outline: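 hPXR-LucHepG2 cells in phenol red-free DMEM with 5% charcoal-stripped FBS, 2000 cells/well, attached 5 h, then exposed 24 h at 37C to compounds; rifampicin as positive agonist control (2.8 nM–92 uM). Luciferase luminescence read.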

[18] = molecular target: Nuclear receptor subfamily 1 group I member 2 (Homo sapiens) (UniProt O75469); assay: Dual reporter qHTS for antagonist of Pregnane X Receptor (hPXR) against the NCATS DSHEA and TCM libraries: Luminescence Readout (AID 1920060);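 note: HepG2 cells carrying hPXR luciferase reporter stimulated with rifampicin at 2 µM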
Outline: (§3)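 Antagonist mode: rifampicin 2 uM final co-added with compounds to hPXR-LucHepG2 cells for 24 h at 37C. Viability by CellTiter-Fluor, Ex/Em 405/540 nm, 1 h; reporter by ONE-Glo luminescence.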

[19] = Dual reporter qHTS for antagonist of Pregnane X Receptor (hPXR) against the NCATS DSHEA and TCM libraries: Fluorescence Readout (AID 1920061)
Outline: as §3

[20] = qHTS Counterscreen for compound interference against the NCATS DSHEA and TCM libraries (AID 1919978); details: firefly luciferase detection reagent interference, luminescence;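 note: compounds preincubated with 1 µM D-luciferin or buffer before detection reagent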
Outline: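 Luminescence counterscreen for detection-kit interference: compounds at 19.5 nM–39.8 uM final, 15 min RT with 1 uM D-luciferin or buffer only; detection reagent added, 30 min RT, then read.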

Chain of Dual specificity protein kinase CLK4 (Homo sapiens) (Q9HAZ1 whole entry, looked up): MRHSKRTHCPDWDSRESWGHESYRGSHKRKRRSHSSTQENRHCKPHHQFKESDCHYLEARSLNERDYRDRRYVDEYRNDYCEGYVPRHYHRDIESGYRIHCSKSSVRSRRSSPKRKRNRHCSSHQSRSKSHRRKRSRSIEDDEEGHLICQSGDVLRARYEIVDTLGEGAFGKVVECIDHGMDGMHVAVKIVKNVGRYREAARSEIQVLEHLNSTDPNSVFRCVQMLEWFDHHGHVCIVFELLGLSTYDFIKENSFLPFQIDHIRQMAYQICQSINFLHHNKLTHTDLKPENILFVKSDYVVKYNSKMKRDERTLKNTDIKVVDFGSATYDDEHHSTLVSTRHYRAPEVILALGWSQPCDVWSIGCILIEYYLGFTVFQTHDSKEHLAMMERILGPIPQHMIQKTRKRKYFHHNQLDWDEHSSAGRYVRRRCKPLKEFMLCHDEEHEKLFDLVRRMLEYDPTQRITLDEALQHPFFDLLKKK
Chain of Nuclear receptor subfamily 1 group I member 2 (Homo sapiens) (O75469 whole entry, looked up): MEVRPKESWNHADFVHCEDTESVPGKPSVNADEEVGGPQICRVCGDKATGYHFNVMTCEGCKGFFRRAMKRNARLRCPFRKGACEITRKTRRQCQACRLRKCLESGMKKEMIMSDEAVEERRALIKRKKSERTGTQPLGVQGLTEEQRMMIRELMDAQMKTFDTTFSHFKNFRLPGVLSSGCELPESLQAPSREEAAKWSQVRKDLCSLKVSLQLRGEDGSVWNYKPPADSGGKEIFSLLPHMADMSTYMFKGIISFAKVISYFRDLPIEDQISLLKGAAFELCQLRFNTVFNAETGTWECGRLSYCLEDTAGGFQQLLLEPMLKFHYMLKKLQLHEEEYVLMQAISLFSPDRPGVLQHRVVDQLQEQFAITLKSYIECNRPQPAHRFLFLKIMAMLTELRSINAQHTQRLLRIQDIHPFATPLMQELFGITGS
Chain of Ubiquitin carboxyl-terminal hydrolase 1 (Homo sapiens) (O94782 whole entry, looked up): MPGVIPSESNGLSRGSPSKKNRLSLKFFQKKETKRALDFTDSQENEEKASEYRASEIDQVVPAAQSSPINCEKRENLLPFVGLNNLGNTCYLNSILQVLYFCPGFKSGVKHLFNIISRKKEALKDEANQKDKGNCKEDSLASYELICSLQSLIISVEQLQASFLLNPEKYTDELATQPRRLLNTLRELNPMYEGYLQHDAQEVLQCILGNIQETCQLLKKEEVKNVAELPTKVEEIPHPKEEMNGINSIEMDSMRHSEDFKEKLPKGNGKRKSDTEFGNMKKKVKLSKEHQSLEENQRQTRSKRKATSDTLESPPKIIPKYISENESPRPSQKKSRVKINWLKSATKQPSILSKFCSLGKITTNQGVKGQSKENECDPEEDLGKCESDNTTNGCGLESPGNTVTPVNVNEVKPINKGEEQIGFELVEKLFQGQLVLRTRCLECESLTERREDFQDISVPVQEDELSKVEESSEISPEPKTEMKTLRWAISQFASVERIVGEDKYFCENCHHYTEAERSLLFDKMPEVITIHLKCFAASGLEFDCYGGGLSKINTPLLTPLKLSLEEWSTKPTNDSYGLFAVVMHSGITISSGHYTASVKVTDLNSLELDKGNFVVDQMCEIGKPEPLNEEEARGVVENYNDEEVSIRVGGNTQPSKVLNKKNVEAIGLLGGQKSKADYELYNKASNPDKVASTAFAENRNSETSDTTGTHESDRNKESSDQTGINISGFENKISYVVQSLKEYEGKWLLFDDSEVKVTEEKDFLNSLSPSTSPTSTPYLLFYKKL
Chain of Glucocorticoid receptor (Homo sapiens) (P04150 whole entry, looked up, the tested form may be a part): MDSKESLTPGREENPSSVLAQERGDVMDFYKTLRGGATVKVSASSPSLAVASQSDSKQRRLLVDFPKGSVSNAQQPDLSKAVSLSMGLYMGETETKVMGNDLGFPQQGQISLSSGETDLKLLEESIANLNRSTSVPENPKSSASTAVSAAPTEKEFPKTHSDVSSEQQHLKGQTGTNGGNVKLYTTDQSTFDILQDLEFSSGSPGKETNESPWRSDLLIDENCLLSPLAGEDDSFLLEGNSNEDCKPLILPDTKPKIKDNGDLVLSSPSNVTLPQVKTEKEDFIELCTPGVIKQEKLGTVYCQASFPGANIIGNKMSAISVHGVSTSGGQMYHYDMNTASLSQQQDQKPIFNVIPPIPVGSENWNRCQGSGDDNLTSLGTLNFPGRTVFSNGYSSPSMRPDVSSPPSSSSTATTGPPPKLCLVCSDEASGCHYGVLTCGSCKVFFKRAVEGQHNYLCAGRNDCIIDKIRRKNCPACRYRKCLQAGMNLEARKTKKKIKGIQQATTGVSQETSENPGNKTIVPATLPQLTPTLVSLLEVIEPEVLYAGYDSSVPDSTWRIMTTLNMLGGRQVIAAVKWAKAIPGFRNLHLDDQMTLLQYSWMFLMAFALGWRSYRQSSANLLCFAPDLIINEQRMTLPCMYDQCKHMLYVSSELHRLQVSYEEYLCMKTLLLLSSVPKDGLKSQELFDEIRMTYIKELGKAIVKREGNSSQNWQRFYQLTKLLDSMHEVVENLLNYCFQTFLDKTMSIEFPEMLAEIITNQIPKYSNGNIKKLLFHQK
Chain of Nuclear receptor subfamily 1 group I member 3 (Homo sapiens) (Q14994 whole entry, looked up): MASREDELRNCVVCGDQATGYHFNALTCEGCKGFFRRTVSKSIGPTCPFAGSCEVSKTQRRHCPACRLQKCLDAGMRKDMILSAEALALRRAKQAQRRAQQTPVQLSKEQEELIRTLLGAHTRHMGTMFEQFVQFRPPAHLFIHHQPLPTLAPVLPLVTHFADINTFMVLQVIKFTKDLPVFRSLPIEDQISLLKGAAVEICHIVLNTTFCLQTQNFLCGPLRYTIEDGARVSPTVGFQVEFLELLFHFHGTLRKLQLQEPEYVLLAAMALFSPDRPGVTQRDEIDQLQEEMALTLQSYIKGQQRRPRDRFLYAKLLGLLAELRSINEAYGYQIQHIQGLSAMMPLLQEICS
Chain of Cytochrome P450 2D6 (Homo sapiens) (P10635 whole entry, looked up): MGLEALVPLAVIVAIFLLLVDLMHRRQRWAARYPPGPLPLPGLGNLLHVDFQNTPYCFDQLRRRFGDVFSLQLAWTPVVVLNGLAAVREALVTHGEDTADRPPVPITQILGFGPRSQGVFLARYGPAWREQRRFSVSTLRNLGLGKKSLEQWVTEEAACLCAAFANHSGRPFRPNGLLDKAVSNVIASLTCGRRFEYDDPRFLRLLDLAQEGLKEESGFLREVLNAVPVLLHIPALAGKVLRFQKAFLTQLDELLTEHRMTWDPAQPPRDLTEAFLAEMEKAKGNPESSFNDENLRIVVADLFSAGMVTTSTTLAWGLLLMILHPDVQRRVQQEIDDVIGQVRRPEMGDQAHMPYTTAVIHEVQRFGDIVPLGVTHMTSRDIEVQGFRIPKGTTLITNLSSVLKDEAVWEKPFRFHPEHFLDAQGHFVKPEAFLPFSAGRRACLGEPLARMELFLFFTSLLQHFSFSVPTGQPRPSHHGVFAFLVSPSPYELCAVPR
Chain of Cytochrome P450 2C19 (Homo sapiens) (P33261 whole entry, looked up): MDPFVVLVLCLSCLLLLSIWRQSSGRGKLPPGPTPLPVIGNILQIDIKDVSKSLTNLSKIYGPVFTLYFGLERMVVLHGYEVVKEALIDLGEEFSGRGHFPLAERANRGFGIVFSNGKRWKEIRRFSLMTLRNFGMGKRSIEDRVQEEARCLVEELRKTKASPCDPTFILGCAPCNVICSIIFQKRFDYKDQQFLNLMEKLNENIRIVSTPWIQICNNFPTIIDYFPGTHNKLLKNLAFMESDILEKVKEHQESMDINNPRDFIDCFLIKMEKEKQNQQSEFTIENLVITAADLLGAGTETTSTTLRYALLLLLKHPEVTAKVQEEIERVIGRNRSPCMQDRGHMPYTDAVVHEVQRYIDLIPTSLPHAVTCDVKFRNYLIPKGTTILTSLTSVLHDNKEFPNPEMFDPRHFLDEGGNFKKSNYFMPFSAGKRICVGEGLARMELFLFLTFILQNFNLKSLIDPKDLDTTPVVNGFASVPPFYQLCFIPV
Chain of Cytochrome P450 3A4 (Homo sapiens) (P08684 whole entry, looked up, canonical isoform): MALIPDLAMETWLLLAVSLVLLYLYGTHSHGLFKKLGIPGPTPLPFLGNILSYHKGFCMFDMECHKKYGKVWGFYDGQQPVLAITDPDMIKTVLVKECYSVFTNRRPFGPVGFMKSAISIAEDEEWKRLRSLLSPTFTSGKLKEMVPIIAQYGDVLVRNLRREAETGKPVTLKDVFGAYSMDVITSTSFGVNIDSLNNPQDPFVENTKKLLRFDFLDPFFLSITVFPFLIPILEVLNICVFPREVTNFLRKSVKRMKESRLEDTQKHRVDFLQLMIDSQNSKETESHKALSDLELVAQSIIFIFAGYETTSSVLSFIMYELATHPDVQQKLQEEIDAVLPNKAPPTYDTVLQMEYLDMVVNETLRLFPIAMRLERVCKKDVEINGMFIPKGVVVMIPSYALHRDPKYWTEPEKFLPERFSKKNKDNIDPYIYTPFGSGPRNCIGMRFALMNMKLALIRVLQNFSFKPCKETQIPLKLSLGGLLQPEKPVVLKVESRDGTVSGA

CN1CCN(c2ncc3nc(-c4cn(C)c5ccccc45)c(=O)n(C[C@H]4CCCO4)c3n2)CC1
outcome [1]: inactive | Potency [2]: > 46 µM | Potency [3]: > 46 µM | Potency [4]: inactive | Potency [5]: inactive

Cc1ccccc1-c1nc(Nc2ccncc2)c2ccccc2n1
outcome [1]: inactive | Potency [3]: > 46 µM | Potency [6]: inactive | Potency [4]: 25.1 µM (active)

O=c1c(CCc2ccccc2)nc2cncnc2n1Cc1ccccc1
outcome [1]: inactive | Potency [2]: > 46 µM | Potency [3]: > 46 µM | Potency [6]: inactive | Potency [4]: inactive | Potency [5]: inactive

Cc1cnc(CNc2ncnc3ccc(-c4ccc(N(C)C)cc4)cc23)cn1
outcome [1]: inactive | Potency [2]: > 46 µM | Potency [3]: > 46 µM | Potency [4]: 11.2 µM (active) | Potency [5]: inactive

COc1ccc2[nH]cc(CCNc3ncncc3-c3ccccc3C)c2c1
outcome [1]: inactive | Potency [2]: > 46 µM | Potency [3]: > 46 µM | Potency [6]: inactive | Potency [4]: 28.2 µM (active) | Potency [5]: inactive

CN(C)c1ccc(-c2cc(N(C)Cc3ccco3)ncn2)cc1
outcome [1]: inactive | Potency [2]: > 46 µM | Potency [3]: > 46 µM | Potency [6]: inactive | Potency [4]: 31.6 µM (active) | Potency [5]: inactive

COc1ccc(-c2nc3cnc(N4CCOCC4)nc3n(-c3ccc(OC)cc3)c2=O)cc1
outcome [1]: inactive | Potency [2]: > 9.22 µM | Potency [3]: > 46 µM | Potency [4]: inactive

CN(Cc1ccco1)c1ncnc2ccc(-c3cccc(NS(C)(=O)=O)c3)cc12
outcome [1]: inactive | Potency [2]: > 46 µM | Potency [3]: > 46 µM | Potency [6]: inactive | Potency [4]: 7.94 µM (active) | Potency [5]: inactive

CC(C)=CCCC(C)=CCCC(C)=CCCC=C(C)CCC=C(C)CCC=C(C)C
outcome [7]: inactive | outcome [8]: inactive | Potency [9]: inactive | outcome [10]: inactive | outcome [11]: inactive | Potency [12]: inactive | Potency [13]: inactive | Potency [14]: inactive | outcome [15]: inactive | outcome [16]: inactive | Potency [17]: inactive | outcome [18]: inactive | outcome [19]: inactive

COc1cccc(Nc2ncc3nc(-c4cccs4)c(=O)n(C[C@H]4CCCO4)c3n2)c1
outcome [1]: inactive | Potency [2]: > 9.22 µM | Potency [3]: > 46 µM | Potency [6]: inactive | Potency [4]: inactive

Cc1cnc(CNc2ncnc3ccc(-c4ccccc4Cl)cc23)cn1
Potency [2]: > 46 µM | Potency [3]: > 46 µM | Potency [4]: 14.1 µM (active) | Potency [5]: inactive

COc1ccccc1-c1nc(NC2CC2)c2ccccc2n1
outcome [1]: inactive | Potency [2]: > 46 µM | Potency [3]: > 46 µM | Potency [6]: inactive | Potency [4]: 14.1 µM (active) | Potency [5]: inactive

COc1ccc2[nH]cc(CCNc3ncnc4ccc(-c5cccc(C#N)c5)cc34)c2c1
outcome [1]: inactive | Potency [2]: > 46 µM | Potency [3]: > 46 µM | Potency [6]: inactive | Potency [4]: 15.8 µM (active) | Potency [5]: inactive

CC(=O)OC1CC2CCC1(C)C2(C)C (stereo not given)
Potency [5]: inactive | outcome [7]: inactive | outcome [8]: inactive | Potency [9]: inactive | outcome [10]: inactive | outcome [11]: inactive | Potency [12]: inactive | Potency [13]: inactive | Potency [14]: inactive | outcome [15]: inactive | max response [20]: 3.9% | outcome [16]: inactive | Potency [17]: inactive | outcome [18]: inactive | outcome [19]: inactive

CN(Cc1ccco1)c1nc(-c2ccccc2C(F)(F)F)nc2ccccc12
outcome [1]: inactive | Potency [2]: > 46 µM | Potency [3]: > 46 µM | Potency [6]: inactive | Potency [4]: 28.2 µM (active) | Potency [5]: 28.2 µM (active)

COc1ccccc1CNc1ncnc2ccc(-c3cccc(NS(C)(=O)=O)c3)cc12
outcome [1]: inactive | Potency [2]: > 46 µM | Potency [3]: > 46 µM | Potency [6]: inactive | Potency [4]: 14.1 µM (active) | Potency [5]: inactive

COc1cccc(-c2ccc3ncnc(NCc4ccc(OC)cc4OC)c3c2)c1
outcome [1]: inactive | Potency [2]: > 46 µM | Potency [3]: > 46 µM | Potency [6]: inactive | Potency [4]: 3.16 µM (active) | Potency [5]: inactive

COc1cccc(-c2ccc3ncnc(NCc4cnc(C)cn4)c3c2)c1
outcome [1]: inactive | Potency [2]: > 46 µM | Potency [3]: > 46 µM | Potency [4]: 2.51 µM (active) | Potency [5]: inactive

COc1ccc(Oc2ncc3nc(-c4ccc(F)cc4)c(=O)n(C[C@H]4CCCO4)c3n2)cc1
outcome [1]: inactive | Potency [2]: > 9.22 µM | Potency [3]: > 46 µM | Potency [6]: inactive | Potency [4]: inactive | Potency [5]: inactive

O=c1c(CCc2ccccc2)nc2cnc(N3CCNCC3)nc2n1-c1ccccc1
outcome [1]: inactive | Potency [2]: > 9.22 µM | Potency [3]: > 46 µM | Potency [6]: inactive | Potency [4]: inactive | Potency [5]: inactive

COc1ccc2[nH]cc(CCNc3ncnc4ccc(-c5ccoc5)cc34)c2c1
outcome [1]: inactive | Potency [2]: > 46 µM | Potency [3]: > 46 µM | Potency [6]: inactive | Potency [4]: 0.708 µM (active) | Potency [5]: inactive

COc1ccc2[nH]cc(CCNc3ncncc3-c3ccc4c(c3)OCO4)c2c1
outcome [1]: inactive | Potency [2]: > 46 µM | Potency [3]: > 46 µM | Potency [6]: inactive | Potency [4]: 7.08 µM (active) | Potency [5]: inactive

COc1ccccc1CNc1ccnc(-c2cccnc2)n1
outcome [1]: inactive | Potency [2]: > 46 µM | Potency [3]: > 46 µM | Potency [6]: inactive | Potency [4]: 28.2 µM (active) | Potency [5]: inactive

COc1ccc(Oc2ncc3nc(-c4ccc(F)cc4)c(=O)n(CCC#N)c3n2)cc1
outcome [1]: inactive | Potency [2]: > 9.22 µM | Potency [3]: > 46 µM | Potency [6]: inactive | Potency [4]: inactive | Potency [5]: inactive

COc1cccc(Nc2ncc3ncc(=O)n(Cc4ccc(F)cc4)c3n2)c1
outcome [1]: inactive | Potency [2]: > 9.22 µM | Potency [3]: > 46 µM | Potency [6]: inactive | Potency [4]: 2.51 µM (active) | Potency [5]: inactive

CCNc1ncc2nc(-c3ccc(OC)cc3)c(=O)n(C)c2n1
Potency [3]: > 46 µM | Potency [6]: inactive | Potency [4]: inactive | Potency [5]: inactive

COc1ccccc1CNc1nc(-c2ccoc2)nc2ccccc12
outcome [1]: inactive | Potency [2]: > 46 µM | Potency [6]: inactive | Potency [4]: inactive | Potency [5]: inactive
